Assay results reported in PubChem BioAssay AID2284424 (EPA ToxCast).
Activity calls are given as the source filed them. Rule for the calls: active = hit-call score of the fitted dose curve at least 0.9, where 1 is the maximum; inactive = score below 0.9.

tested on: SRY-box transcription factor 2 (SOX2) Protein Expression, SOX2 (gene 6657); test: CCTE_Deisenroth_DEVTOX-GLR_Ecto_SOX2: CCTE's DevTox GLR-Ecto Assay Evaluation of SRY-box transcription factor 2 (SOX2) Protein Expression, Deisenroth Lab
Procedure: CCTE_Deisenroth_DEVTOX-GLR_Ecto assay is a cell-based, multiplex-readout assay that uses RUES2-GLR, a human pluripotent cell line, with measurements taken at 48 hours after chemical dosing in a 384-well microplateCCTE_Deisenroth_DEVTOX-GLR_Ecto_SOX2 is 1 of 4 assay components calculated from the CCTE_Deisenroth_DEVTOX-GLR_Ecto assay and it measures an the percentage of cells in an ectoderm state. Using a type of inducible fluorescent protein reporter, gain-of-signal activity can be used to understand changes in gene expression with fluorescent microscopy. The percentage of SOX2+ cells are determined by calculating the number of SOX2+ cells divided by the cell count. To generalize the intended target to other relatable targets, this assay component is annotated to the transcription factor intended target family, where the subfamily is SRY-related HMG-box.Data from the assay component CCTE_Deisenroth_DEVTOX-GLR_Ecto_SOX2 was analyzed as 1 assay endpoint. The endpoint is the percent change in SOX2+ cell population relative to the 0.2% DMSO control in the CCTE_Deisenroth_DEVTOX-GLR_Ecto assay. Furthermore, this assay endpoint can be referred to as a primary readout, because this assay has produced multiple assay endpoints where this one serves as a measure of ectoderm differentiation.
All assay protocols are aligned to the DevTox GLR-Endo assay workflow. Cells are seeded into 384-well microplates for 24 hours prior to initiating differentiation in defined media for a total duration of 48 hours. A total of two chemical exposures are administered in 24-hour intervals during the 48-hour differentiation period. At the assay termination point, cells are fixed and stained with a fluorescent dye demarcating the nucleus. High-content imaging is used to acquire brightfield and fluorescent channel images across 5 fields per well. Cell identification and mean biomarker fluorescence intensities are calculated with image analysis software to determine the total cell counts for viability assessment and the biomarker expression frequency for each lineage-dependent assay. A typical experimental design tests a 10-point concentration series (1 nM - 200 uM) for 28 compounds in single technical replicate. Assay plate controls include non-differentiated pluripotent cells (baseline control), lineage-specific differentiated cells (differentiation control), and DMSO solvent exposed differentiated cells (solvent control). Experiments typically comprise a minimum of four experimental replicates (n=4).

Compound	AC50	outcome
CC1=C(/C=C/C(C)=C/C=C/C(C)=C\C(=O)O)C(C)(C)CCC1	5.86 µM (active)	
CC(=O)Nc1ccc(O)cc1		inactive
O=C1CCC(N2C(=O)c3ccccc3C2=O)C(=O)N1 (stereo unspecified)		inactive
Nc1nc2ncc(CNc3ccc(C(=O)N[C@@H](CCC(=O)O)C(=O)O)cc3)nc2c(=O)[nH]1		inactive
O=c1[nH]cc(F)c(=O)[nH]1	9.11 µM (active)	
Nc1cccc2c1C(=O)N(C1CCC(=O)NC1=O)C2=O (stereo unspecified)		inactive
CCCC(CCC)C(=O)O		inactive
CC(C)(c1ccc(O)cc1)c1ccc(O)cc1		inactive
CCN(CC)CCNC(=O)c1c(C)[nH]c(/C=C2\C(=O)Nc3ccc(F)cc32)c1C		inactive
CC1(C)S[C@@H]2[C@H](NC(=O)Cc3ccccc3)C(=O)N2[C@H]1C(=O)O		inactive
O=C1NC(=O)C(c2ccccc2)(c2ccccc2)N1		inactive
CN(Cc1cnc2nc(N)nc(N)c2n1)c1ccc(C(=O)N[C@@H](CCC(=O)O)C(=O)O)cc1	0.106 µM (active)	
CC/C(=C(/CC)c1ccc(O)cc1)c1ccc(O)cc1		inactive
CS(=O)(=O)OCCCCOS(C)(=O)=O	21 µM (active)	
CC1=C(/C=C/C(C)=C/C=C/C(C)=C/C(=O)O)C(C)(C)CCC1	0.471 µM (active)	
O=C1NS(=O)(=O)c2ccccc21		inactive
